Results from PubChem BioAssay AID1259416 (Broad Institute, 2018).
The whole screen tested about 69,000 compounds, of which about 2,600 (3.8%) were called active. The list comes from a sample in which actives are over-represented; it also holds similar structures and randomly drawn compounds. A number with no mark means an inactive call. Rule as the data show it: active = activity change below about -70% (passing the limit was not always enough); inconclusive = no clear call, values can overlap the other calls.

experiment: inhibitors of Toxoplasma growth in IFN-γ-primed hosts – cell-based, primary screen (AID 1259416); settings: Toxoplasma gondii growth in IFN-gamma-treated host cells; active compounds read low; concentration not given here;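 also: host cells are HeLa cells infected with Toxoplasma gondii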

| Compound | activity change, negative = inhibition |
| --- | --- |
| CSc1ccc(C2c3[nH]c4ccccc4c3CCN2C(=O)c2cc3ccccc3[nH]2)cc1 (stereo unspecified) | -96.3% (active) |
| COCC12CCCOC1CCN(S(=O)(=O)C1CC1)C2 (stereo unspecified) | 5.49% |
| COc1ccc(Br)cc1-c1nc(Cn2nnc(C(=O)Nc3cc(F)ccc3C)c2C)c(C)o1 | 423% |
| COCCC(=O)c1cc2c(s1)CCN2c1ccc(C)nn1 | 59.6% |
| O=C1NCCc2[nH]c(-c3ccncc3)cc21 | -85.6% (active) |
| O=C(NCc1cccnc1)c1ccc(N2CCC(NC3C4CC5CC(C4)CC3C5)CC2)cc1 (stereo unspecified) | 5.88% |
| CC(=O)Nc1ccc(NS(=O)(=O)c2ccc3oc(=O)ccc3c2)cc1 | 137% |
| COCC1CN(c2ccc(C)nn2)Cc2cnn(C)c21 (stereo unspecified) | -0.315% |
| O=C1N[C@H](c2ccccc2)COCc2cn(nn2)CC[C@H]1Cc1cccc(Cl)c1 | -2.88% |
| CN(Cc1noc(C2CCC2)n1)Cc1ncccc1C(=O)O | -0.548% |
| Cc1cccc(Cc2c(C)[nH]n(-c3nc4ccccc4[nH]3)c2=O)c1 | -124% (active) |
| O=C(NCCc1nnc2n1CCNCC2)C1(c2ccccc2)CC12CCCC2 (stereo unspecified) | -3.83% |
| Cc1cc(N2CCN(c3nc(C)cc(C)n3)CC2)ncn1 | 3.08% |
| CC(C)c1cc(CN(C)C(=O)c2ccc(C#CC(C)(C)O)o2)on1 | 1.77% |
| COc1ccccc1-c1nc(Cc2noc(-c3cccnc3)n2)c(C)o1 | -62.2% |
| N#Cc1ccc(C(=O)N2CCC3C2CCC(=O)N3c2cccnc2)cc1 (stereo unspecified) | -20.1% |
| CSc1nn2c(C)cc(C)nc2c1C#N | 44.4% |
| O=C(c1ccc(F)cc1)N1CCc2c([nH]c3ccccc23)C1c1ccccc1 (stereo unspecified) | 63% |
| Cn1c(SCc2csc(C3CCCCC3)n2)nc2ccccc2c1=O | -80.1% (active) |
| O=C(Sc1cccs1)c1csc(C2COc3ccccc3O2)n1 (stereo unspecified) | -96.7% (active) |
| COc1cc(/C=C/CN2CCC3(CC2)c2ccccc2[C@@H](NC(=O)C(C)C)[C@@H]3OC)ccc1O | 12.6% |
| COc1ncccc1CN1CCc2[nH]cnc2C1Cc1ccccc1 (stereo unspecified) | -52.3% |

| Compound | activity change, negative = inhibition |
| --- | --- |
| CCC(C(=O)OC)N1CCOc2c(O)cc(-c3ccc(C)s3)cc2C1 (stereo unspecified) | -5% |
| COc1cccc(-n2c(=O)c(C(=O)Nc3ccccc3F)c(O)c3cccnc32)c1 | 40% |
| Cc1cc(C)cc(NC(=O)N2CCC3(CC2)Nc2ccccc2-n2cccc23)c1 | 295% |
| c1ccc(N2CCN(N=C3c4ccccc4-c4ccccc43)CC2)nc1 | -103% (active) |
| O=C(NCc1cccnc1)C1=NOC2(CCCN(C(=O)Cc3ccc(F)cc3)C2)C1 (stereo unspecified) | 53.7% |
| CCS(=O)(=O)N1CC2(CN(C(=O)c3ccc(F)cc3)[C@@H](CO)c3c2c2ccc(OC)cc2n3C)C1 | 62.5% |
| COc1ccccc1-n1cc(CNC(=O)c2ccc(=O)n(C)c2)cn1 | 1.65% |
| Cc1cccnc1N1C[C@H]2CN(c3cnn(C)c3)C(=O)[C@@H]2C1 | -73.4% (active) |
| COc1ccc(-c2[nH]ncc2CNC(=O)Cc2cccnc2)cc1 | -20.6% |
| C[C@@H]1CN([C@@H](C)CO)C(=O)CCCn2cc(nn2)CO[C@H]1CN(C)S(=O)(=O)c1ccc(-n2cccn2)cc1 | -114% (active) |
| Cc1[nH]c2ccccc2c1Sc1ccc(Cl)cc1 | -55.7% |
| COc1cccc(CNC(=O)Nc2ccc(-c3nc(-c4cc(C)ccc4C)co3)cc2)c1 | -13% |
| Cc1cc(CN(C)C(=O)c2coc(COc3ccc4sc(C)nc4c3)n2)on1 | 12.7% |
| CC(=O)Nc1ccc(-c2cn3nc(C)c(C)nc3n2)cc1 | -0.582% |
| COc1ccc(OCC(=O)N2CCC3(CC2)Nc2ccc(Cl)cc2-n2cccc23)cc1 | 25.9% |
| c1ccc(C2CCCN2Cc2ccc3occc3c2)nc1 (stereo unspecified) | 2.99% |
| COc1ccc(OC)c(CNC(=O)Cn2ncc3c(N4CCCC4)ncnc32)c1 | 7.89% |
| O=C(CC1CCN(Cc2ccccn2)CC1)Nc1ccc(OC2CCCC2)cc1 | -69.9% |
| Cc1c(Br)c(C(F)(F)F)nn1CC(=O)N1CCCCC1 | 2.94% |
| Cc1ccc(C23CC4CC(CC(CN)(C4)C2)C3)cc1C | -89.5% (active) |
| O=C(Cn1ncc2c(N3CCCC3)ncnc21)NCc1ccccc1 | 10.5% |
| Cc1cc(Nc2cc(CN3CCOCC3)c3nc(C)c(Cc4ccc(Cl)cc4F)n3n2)n[nH]1 | -78.1% (active) |

| Compound | activity change, negative = inhibition |
| --- | --- |
| O=C(C1CC=CC1)N1CCC2(CCN(Cc3cccc(F)c3)CC2)C1 | -9.86% |
| Cc1ccc(C(=O)N2CCC3(CC2)CCN(c2cnn(C)c2)C3=O)cc1 | 19.8% |
| Cc1ccc(Cl)cc1NC(=O)c1nnn(Cc2nc(-c3cccc(Cl)c3)oc2C)c1C | 55.8% |
| Cc1cc(-c2cc(C3CCN(C(=O)C4CC(=O)C4)C3)ccn2)ccc1F (stereo unspecified) | 14.5% |
| CC(C)(C)CC(=O)OCC(=O)[C@@]1(O)CCC2C3CCC4=CC(=O)C=C[C@]4(C)C3[C@@H](O)C[C@@]21C (stereo partly specified) | 6.39% |
| CN1CCO[C@@H]2CN(C(=O)CC3Cc4ccccc4C3)C[C@@H]2C1 | 112% |
| CCOc1cccc(CC(=O)N2CCc3c([nH]c4ccccc34)C2c2ccc(OC)cc2)c1OCC (stereo unspecified) | 213% |
| O=C(Nc1cccnc1)c1cc2c(s1)-c1ccccc1CC2 | -101% (active) |
| COc1ccc(-n2c(=O)c(C(=O)Nc3ccccc3C)c(O)c3cccnc32)cc1 | 33.1% |
| C[C@@H]1CN([C@H](C)CO)C(=O)c2c(c3ccccc3n2C)-c2ccccc2CO[C@H]1CN(C)C(=O)[C@@H](Cc1ccccc1)N(C)C | -51.4% |
| Cc1noc(C)c1S(=O)(=O)Nc1ccc2c(c1)C(=O)N([C@@H](C)CO)C[C@H](C)[C@@H](CN(C)C(=O)Nc1cccc3ccccc13)OCCCC[C@H](C)O2 | 141% |
| CC(=O)NCCc1csc(C2CCN(C(=O)NCc3ccc(F)cc3)CC2)n1 | -3.56% |
| C=CCNC(=O)c1c(O)c2cccnc2n(-c2cccc(F)c2)c1=O | -76.4% (active) |
| Cc1ccsc1C(=O)N1CCC2(C1)CN(c1cccc(F)c1)C(=O)CN2C (stereo unspecified) | -102% (active) |
| Cc1nc2c(c(=O)[nH]1)CCN(C(=O)c1c(-c3ccccc3Cl)noc1C)C2 | 11.4% |
| Cc1cc(N2CCC(C(=O)Nc3nnc(-c4cccnc4)s3)CC2)n2ncnc2n1 | -5.63% |
| O=C(NC1CCCCC1)c1nc(Nc2ccccc2)c2ccccc2n1 | -55.7% |
| CC(=O)N1CC2(CCN(C(=O)C3CCNCC3)CC2)CC1C(=O)O (stereo unspecified) | -40.5% |
| CCCCc1ccc(S(N)(=O)=O)cc1 | -51.9% |
| CCCN1CCn2cc(C(=O)N3CCN(c4cccc(OC)c4)CC3)nc2C1 | 15% |
| CS(=O)(=O)N1CCO[C@H]2[C@@H](OCc3cccnc3)CC[C@H]21 | 37.3% |
| Clc1ccc(Cn2ncc3c(NCc4cccnc4)ncnc32)cc1 | -81.5% (active) |

| Compound | activity change, negative = inhibition |
| --- | --- |
| O=C1CCCN1CC1CN(c2ncc(F)cn2)Cc2nccn2C1 (stereo unspecified) | 4.1% |
| CCOCC1CN(Cc2ccc3c(c2)OCO3)Cc2cncn2C1 (stereo unspecified) | -0.275% |
| COc1ccc2cc(-c3ccccc3NC(=O)CN)ccc2c1 | 70.1% |
| Cc1c(CN(C)C(=O)COc2cccnc2)[nH]c2ccccc12 | 66.9% |
| COc1ccc(S(=O)(=O)CCNS(=O)(=O)N2CCCC(C)C2)cc1 (stereo unspecified) | 2.67% |
| COc1ccccc1NC(=O)c1nnn(Cc2nc(-c3cccc(OC)c3OC)oc2C)c1C | -83.3% (active) |
| CNC(=O)c1ccccc1Nc1nc(Nc2ccc(N3CCOCC3)cc2OC)ncc1Cl | -72.7% (active) |
| Cc1ccc(Nc2nc(-c3nnc(-c4cccc(C)c4)o3)nc3ccccc23)cc1 | 96.2% |
| O=C(Nc1ccccc1N1CCOCC1)NC1CCN(C(=O)OCc2ccccc2)CC1 | -86.9% (active) |
| CCC(=O)N1Cc2cc(C(=O)NCc3cccc(F)c3)nc(-c3cccc(C4=CCCC4)c3)c2[C@H]1CCO | -51.7% |
| N#Cc1cccc(-c2ccc3c(c2)[C@H]2[C@H](CCN2S(=O)(=O)c2ccc(F)cc2)[C@@H](CO)N3)c1 | -42.4% |
| CN(C)c1nc2c(c(=O)[nH]1)CCN(C(=O)C1(c3ccc(Cl)cc3)CCC1)C2 | -11.9% |
| COc1ccc(CNC(=O)c2c(O)c3cccnc3n(-c3ccc(F)cc3)c2=O)cc1 | 85.2% |
| Cc1nc2ccccn2c1C(=O)N1CCCC(Cn2cc(C3CC3)nn2)C1 (stereo unspecified) | 26.9% |
| Cc1cccc(Cl)c1NC(=O)N1CCN(CC(C)C)C(=O)C1C (stereo unspecified) | -2.03% |
| O=C1CC(c2cccnc2)c2cnn(CC3CC3)c2N1 (stereo unspecified) | 6.49% |
| O=C1CCc2cc(NC(=O)c3cc(-c4ccccc4)nc4ccccc34)ccc2N1 | -32.2% |
| C[C@@H](O)C#Cc1ccc([C@H]2[C@@H](CO)N3CCCCN(CC4CC4)C[C@@H]23)cc1 | -5.07% |
| Cn1c(CNC(=O)CC2CCCC2)nnc1SCc1ccccn1 | 2.95% |
| COc1ccc2c(c1)NC1(CCN(S(=O)(=O)c3ccc(F)c(Cl)c3)CC1)c1cccn1-2 | 11.3% |
